In PubChem BioAssay (NCATS):
Records with an inconclusive call do not appear. A call without a number means that no potency is given here. Active and inactive are the calls of the source. Unless noted, calls follow the shape of the dose curve; as a rule, active = well fitted curve in the direction sought with a large enough effect; inconclusive = small, poorly fitted or top-dose-only effect, or another doubt; inactive = no such curve, though single readings can be large; an effect the other way counts as inactive or inconclusive.

Key:
[1] = qHTS Assay for Identification of Small Molecule Inducers of Hypoxia Response (AID 2120; active = well fitted curve in the direction sought with a large enough effect in the signal ratio, with a control signal flat, not every such curve was filed as active; the % refers to the signal ratio)
Outline: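 Reporter induction read as the CCF4 blue/green (460nm/530nm) emission ratio after 2.5 h dye loading at room temperature. ME-180 HRE-beta-lactamase cells received titrated compounds for 17 h at 37 degrees Celsius; AC50 values derived.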

[2] = Cytometric Cell-Based qHTS for Inhibitors of the mTORC1 Signaling Pathway in MEF (Tsc2-/-, p53-/-) Cells (AID 2660);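 also: Tsc2 and p53 null MEFs carrying empty vector with compound for 24 h; percent of cells above a phospho-rpS6 to PI ratio cutoff in each well; series mostly up to about 38 µM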
Outline: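 Cells are plated, treated with compound for 24 hrs at 37 degree Celsius, then fixed, blocked and immunostained for phospho-rpS6 Ser235/236. Propidium iodide counterstain follows. Per-well % positive cells is derived from the PI-normalized phospho-S6 signal.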

[3] = High Content Imaging Cell-Based qHTS for Inhibitors of the mTORC1 Signaling Pathway in MEF (Tsc2-/-, p53-/-) Cells (AID 2666);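 also: percent of cells scored positive for phospho-rpS6 Ser235/236 immunostaining by imaging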
Outline: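 Tsc2-/-, p53-/- MEFs (empty-vector stable) grown in DMEM + 10% FBS were exposed to compounds for 24 hrs at 37 degree Celsius, fixed, and stained with Alexa-488 anti-phospho-rpS6 Ser235/236 plus Hoechst. Imaging gave the percentage of positive cells per well.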

O=C(O)c1cc(O)c(O)c(O)c1
outcome [1]: inactive

O=C(CCCCCN1CCN(c2ccccc2-c2ccccc2)CC1)NC1CCCc2ccccc21 (configuration not stated)
outcome [2]: inactive | Potency [3]: inactive

NC[C@H]1O[C@@H](n2cnc3c(N)ncnc32)[C@H](O)[C@@H]1O
outcome [2]: inactive | Potency [3]: inactive

OCC1O[C@H]([S-])[C@H](O)[C@@H](O)[C@@H]1O.[Au+] (some centres not stated)
outcome [2]: inactive | Potency [3]: inactive

NCCO
outcome [1]: inactive

C#C[C@]1(O)CC[C@H]2[C@@H]3CCC4=Cc5oncc5CC4(C)[C@H]3CCC21C (some centres not stated)
outcome [2]: inactive | Potency [3]: inactive

CC(N)C(=O)OC(C)(C)Cc1ccc(Cl)cc1 (configuration not stated)
outcome [2]: inactive | Potency [3]: inactive

Cc1ccc(S(=O)(=O)/C=C/C#N)cc1
outcome [2]: inactive | Potency [3]: inactive

C[N+]1(C)C2CC(OC(=O)[C@H](CO)c3ccccc3)CC1C1OC12 (some centres not stated)
outcome [2]: inactive | Potency [3]: inactive

Nc1ncnc2c1ncn2[C@@H]1O[C@H](COP(=O)(O)CP(=O)(O)OP(=O)(O)O)[C@@H](O)[C@H]1O
outcome [2]: inactive | Potency [3]: inactive

Nc1nc(Cl)nc2c1ncn2[C@@H]1O[C@H](COP(=O)(O)OP(=O)(O)OP(=O)(O)O)[C@@H](O)[C@H]1O
outcome [2]: inactive | Potency [3]: inactive

CCC1C(=O)OCC1Cc1cncn1C (configuration not stated)
outcome [2]: inactive | Potency [3]: inactive

CN(C)c1ccc(N=NS(=O)(=O)O)cc1
outcome [1]: inactive

C[N+]1(C)CCC(OC(=O)C(c2ccccc2)c2ccccc2)CC1
outcome [2]: inactive | Potency [3]: inactive

CCc1c(C(=O)NCCc2ccc(N3CCCCC3)cc2)[nH]c2ccc(Cl)cc12
outcome [2]: inactive | Potency [3]: inactive

NC(=O)C1=CN(C2OC(COP(=O)(O)OP(=O)(O)OC[C@H]3O[C@@H](n4cnc5c(N)ncnc54)[C@H](OP(=O)(O)O)[C@@H]3O)C(O)C2O)C=CC1 (some centres not stated)
outcome [2]: inactive | Potency [3]: inactive

CNC(=O)[C@H]1O[C@@H](n2cnc3c(NCc4cccc(I)c4)ncnc32)[C@H](O)[C@@H]1O
outcome [2]: inactive | Potency [3]: inactive

O=c1cc(-c2ccccc2)oc2ccccc12
outcome [1]: inactive

CN1CC(=O)N/C1=N/C(=O)Nc1cccc(Cl)c1
outcome [2]: inactive | Potency [3]: inactive

Cc1cc(NC2CCCCC2)nc(-n2nc(C)cc2C)n1
outcome [2]: inactive | Potency [3]: inactive

O=C(c1ccc(OCCCc2cnc[nH]2)cc1)C1CC1
outcome [2]: inactive | Potency [3]: inactive

Cc1cc2c(cc1Cl)N(C(=O)Nc1ccc(Oc3cccnc3C)nc1)CC2
outcome [2]: inactive | Potency [3]: inactive

CC1OC1P(=O)(O)O (configuration not stated)
outcome [2]: inactive | Potency [3]: inactive

O=[N+]([O-])c1ccc(CSc2ncnc3c2ncn3[C@@H]2O[C@H](CO)[C@@H](O)[C@H]2O)cc1
outcome [2]: inactive | Potency [3]: inactive

Nc1ccc(O)c([N+](=O)[O-])c1
outcome [1]: inactive

CCCCC#Cc1nc(NC)c2ncn([C@@H]3O[C@H](CO)[C@@H](O)[C@H]3O)c2n1
outcome [2]: inactive | Potency [3]: inactive
